Reference: PubChem BioAssay (NCI)
Compounds without any hit were thinned out: in the full panel of roughly 83,000, 20% have a hit.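 Negative percent growth values reflect cell death: -40 means 40% of the cells present at the start died, and -100 means all died.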 A number with no mark means an inactive call. The source made the active and inactive calls. How the source made its calls: active means growth percent below 10; inactive means the rest.

How the values were obtained:
Test in all cases: NCI-60 one-dose screen, 48 h (100 = growth as untreated, 0 = no growth, -100 = all killed)
Details in all cases: 10 µM
EKVX NSCLC = system: EKVX NSCLC
SN12C renal = system: SN12C renal
UO-31 renal = system: UO-31 renal
TK-10 renal = system: TK-10 renal
ACHN renal = system: ACHN renal
CAKI-1 renal = system: CAKI-1 renal
A498 renal = system: A498 renal
CCRF-CEM leukemia = system: CCRF-CEM leukemia
MOLT-4 leukemia = system: MOLT-4 leukemia
SR leukemia = system: SR leukemia

SMILES	growth (EKVX NSCLC) [%]	growth (SN12C renal)	growth (UO-31 renal)	growth (TK-10 renal)	growth (ACHN renal)	growth (CAKI-1 renal)	growth (A498 renal)	growth (CCRF-CEM leukemia)	growth (MOLT-4 leukemia)	growth (SR leukemia)
Cc1ccc2oc3nc(C)c(C(=O)NCc4ccccc4)cc3c(=O)c2c1	77.1	96.5%	63%	87.2%	63.8%	60.3%	104%	76.4%	64.3%	79.9%
CC(=O)c1cc(Br)ccc1O	107	120%	98.7%	111%	105%	111%	106%	103%	101%	102%
CCN(CC)CCCC(C)Nc1nc(-c2ccc(OC)cc2)nc2cc(Cl)ccc12 (stereo not given)	70.2	58%	45%	88.8%	37%	78.8%	37.4%	57.9%	37.7%	51.8%
Clc1ccc(-c2cn(-c3ccccc3)c(-c3ccccc3)n2)c(Cl)c1	50.5	12.2%	-66.9% (active)	-82.9% (active)	-100% (active)	-22.8% (active)	-28.3% (active)	34.8%	6.15% (active)	-51.6% (active)
Clc1cccc(-c2nc(-c3cccs3)no2)c1	85.4	97.1%	74.1%	110%	96.3%	103%	93.1%	78.3%	86.3%	85.7%
COc1cc(-c2cc(C(=O)N3CCN(C(=O)c4ccccc4NCc4ccco4)CC3)nc3cc(-c4ccccc4)nn23)cc(OC)c1OC	49	44.4%	6.15% (active)	35.8%	53.6%	12%	-0.0574% (active)	19.3%	37.8%	-2.88% (active)
COc1ccc(C2=NN(C(=O)c3ccc(S(C)(=O)=O)cc3)C(c3ccc(OC)c(OC)c3)C2)c(OC)c1 (stereo not given)	98.7	100%	74.9%	116%	102%	93.1%	98.5%	103%	92.2%	97.2%
O=C(Nc1cccc(Br)c1)c1cc(=O)[nH]c2ccccc12	87.1	99.7%	97.9%	109%	98.5%	76.6%	111%	84.9%	96.1%	81%
C=C(C(=O)c1ccccc1)C(NC(C)(C)C)c1ccccc1 (stereo not given)	52.3	2.42% (active)	-51.7% (active)	9.63% (active)	-59.4% (active)	6.9% (active)	94.1%	5.75% (active)	4.36% (active)	-17.7% (active)
Fc1ccc(-c2nnc(-c3c(-c4ccc(F)cc4)nc4ccccn34)o2)cc1	95.3	77.2%	83.8%	102%	83.2%	91.1%	62%	95.4%	100%	47.3%
COc1cc(-c2nc(-c3nnc(-c4ccc(F)c(Cl)c4)o3)c3ccccn23)cc(OC)c1OC	64.2	43.9%	29.5%	56.7%	10.7%	58%	40.6%	68.6%	67%	42.4%
O=C(CCCCCCC(=O)Nc1cccnc1)NO	96.7	71.2%	30.3%	41%	65.7%	46.6%	42.9%	2% (active)	16.9%	28.6%
Cc1nc2oc3ccccc3c(=O)c2cc1C(=O)NCc1ccccc1	69.3	99%	63.3%	87.6%	63.3%	52%	92.5%	76.9%	66.7%	69.7%
CCCCCC(=O)c1ccc(OCCCN2CCN(C(=O)OCC)CC2)cc1	83.4	94.8%	77.4%	101%	96.1%	95.2%	95.5%	21.1%	78.6%	84.4%
